Assay results as given in PubChem BioAssay AID463187 (University of Pittsburgh Molecular Library Screening Center, 2010).
Several values for one entry are separate records, joined by “and”; a condition that tells them apart may be missing. Equal entries are not always repeated. Out of some 220,000 compounds screened, about 1,500 (0.68%) were called active.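 Rule for the calls: active = Hck-Nef kinase inhibition above about 50% (limit read from the data); inactive = inhibition below that limit.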 For the sample, actives were picked, then their nearest neighbours and some compounds at random.

Target: Tyrosine-protein kinase HCK (Homo sapiens) (UniProt P08631)
Assay: Hck:Nef complex kinase activity blockers – biochemical, Z-Lyte FRET, 384-well, Hck-YEEI, primary screen (AID 463187);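 note: 0% = DMSO with Hck plus Nef and 100% = Hck alone without Nef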
Details: Recombinant Hck-YEEI plus Nef, Z-Lyte FRET kinase assay; at 20 µM; hits give high values

Sequence of Tyrosine-protein kinase HCK (Homo sapiens) (P08631 whole entry, looked up): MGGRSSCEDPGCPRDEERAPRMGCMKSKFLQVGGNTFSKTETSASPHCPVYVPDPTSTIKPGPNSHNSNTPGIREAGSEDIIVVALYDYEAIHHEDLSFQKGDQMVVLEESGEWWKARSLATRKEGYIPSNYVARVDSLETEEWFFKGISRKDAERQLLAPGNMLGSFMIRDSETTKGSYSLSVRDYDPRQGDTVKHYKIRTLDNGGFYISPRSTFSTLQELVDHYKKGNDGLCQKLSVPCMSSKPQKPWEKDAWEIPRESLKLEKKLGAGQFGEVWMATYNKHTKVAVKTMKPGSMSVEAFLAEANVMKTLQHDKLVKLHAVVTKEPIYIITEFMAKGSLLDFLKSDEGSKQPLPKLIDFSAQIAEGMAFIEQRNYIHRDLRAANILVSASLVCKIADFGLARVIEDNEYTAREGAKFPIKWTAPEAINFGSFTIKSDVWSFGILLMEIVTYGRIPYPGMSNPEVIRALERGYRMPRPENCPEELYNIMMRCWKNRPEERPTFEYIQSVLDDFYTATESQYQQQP

SMILES	inhibition
O=C1c2ccccc2S(=O)(=O)N1CC(O)Cn1c2ccccc2c2ccccc21 (configuration not stated)	0.294% (inactive)
Brc1ccc(CSc2ccc(-c3ccco3)nn2)cc1	22.4% (inactive)
O=C1/C(=C/c2cccs2)CCC1C1CCCC1 (configuration not stated)	26% (inactive)
O=C(CCSCCc1ccccn1)Nc1nccs1	7.74% (inactive)
CCS(=O)(=O)C1=NSC2=NC(=O)/C(=C\c3cc(C)n(-c4cccc(OC)c4)c3C)C(=N)N21	55.1% (active)
COc1cc(N=Cc2c(O)[nH]c3ccccc23)cc(OC)c1OC	34.4% (inactive)
CN(C)CC(C)(C)CNC(=O)c1cc(Br)cc(Br)c1O	21.9% (inactive)
O=C(Nc1ccncc1)c1cc(-c2ccccn2)nc2ccc(Br)cc12	81.4% (active)
Cc1ccc(-n2ncc3c(=O)n(-c4ccc(C)c(C)c4)c(-c4ccco4)nc32)cc1	-0.384% (inactive)
C=CCOc1c2ccc(C(=O)N(CC)c3ccc(OC)cc3)cc2nn1C	-0.652% (inactive)
COc1ccc(C(=O)O/N=C(\N)Cc2ccc(Cl)cc2Cl)cc1OC	3.19% (inactive)
COc1ccc(N(CC(=O)NC2CCCC2)C(=O)CS(=O)CC(=O)Nc2ccc3c(c2)OCO3)cc1 (configuration not stated)	20.7% (inactive)
Cc1nnc(SCC(=O)NNC(=O)c2ccc(Cl)cc2)n1CC1CCCO1 (configuration not stated)	22.1% (inactive)
Cc1ccc(NC(=O)CN(C)CC(=O)Nc2cccc(F)c2)cc1[N+](=O)[O-]	-0.303% (inactive)
COc1ccc(CCn2c(=N)c(C(=O)NCc3ccco3)cc3c(=O)n4cccc(C)c4nc32)cc1	7.77% (inactive)
CCOc1ccc(-c2n[nH]c(C)c2-c2ccccn2)c(O)c1	-15.5% (inactive)
CC(C)CNC(=O)/C=C/C(=O)O	-8.82% (inactive) and 22% (inactive)
COCCCn1c(-c2cccs2)nc2nc3ccccc3nc21	67.9% (active)
O=C(CN1C(=O)/C(=C\c2ccccc2F)SC1=S)Nc1nc2ccccc2s1	4.36% (inactive)
CC(=O)NC(=S)NNC(=O)c1ccc(Br)cc1	-1.36% (inactive)
CCN(CC)c1ccc2cc(C(=O)O)c(=O)oc2c1	179% (active)
O=C(Nc1ccc(S(=O)(=O)Nc2nccs2)cc1)c1cc(=O)[nH]c2ccccc12	8.68% (inactive)
O=C(NCc1ccccc1)C1CCCN(c2nc3ccsc3c(=O)s2)C1 (configuration not stated)	63.7% (active)
CC(C)Cc1nn2c(=O)cc(O)nc2s1	1.45% (inactive)
CC(=O)c1cccc(NC(=O)c2ccncc2)c1	-1.38% (inactive)
Cc1ccc(N(CC(=O)Nc2cc(C)cc(C)c2)S(=O)(=O)c2cccc3nonc23)cc1	2.67% (inactive)
C=CCn1c(=N)n(CC(O)COc2ccc(OC)cc2)c2ccccc21 (configuration not stated)	16% (inactive)
